Source: PubChem
This is a sample that favours compounds with a hit; in the whole collection about 7.6% have one here.
ELG1 repair inh: blocks ELG1-dependent DNA repair in HEK293T cells; HEK293T ELG1-luciferase reporter, luminescence, 16 h; DNA damage induced by 5-fluorouridine; Potency, µM (top dose mostly 46.1 µM), without a hit: at the highest dose activity change, negative = inhibition, most hits filed as inhibitors; 2.3% of 330,000 active; also: potency is read from the fitted curve at half-maximal effect; % is scaled to controls: 0 for no effect and ±100 for the full control effect; nearly all actives have a fitted effect of over 55% in size
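Reporter activity after DNA damage by 5-fluorouridine is monitored. Compound-treated cells incubate 16 hr at 37 °C, then ONE-Glo is added for 30 min before luminescence reading.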
BRCA1 expr act: increases BRCA1 expression; MCF7-BRCA1-FFLuc reporter, luminescence, 48 h; response scale: scaled: vehicle 0%, 10 µM genistein 100%; Potency, µM (highest dose often 46.1 µM), without a hit: at the top dose activation, most hits filed as activators; 1.1% of 380,000 active; AID 624202; also: potency is read from the fitted curve at half-maximal effect; nearly all actives have a fitted effect of over 80% in size
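Cells: MCF7-BRCA1-FFLuc, 2000/well. Exposure: 48 h, 37 °C, 5% CO2. Read: luminescence, 15 min post-substrate. Controls: genistein 10 microM (maximal activation), DMSO (neutral).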
RORgamma inh: ROR gamma (mouse) transcription inhibition; Potency, µM (top dose mostly 53.6 µM), without a hit: top-dose activity change, negative = inhibition, most hits filed as inhibitors; AID 2551; 5.4% of 310,000 active; P51450; Drosophila S2 Gal4-RORgamma UAS-luciferase reporter, 20 h; also: potency is read from the fitted curve at half-maximal effect; % is scaled to controls: 0 for no effect and ±100 for the full control effect; nearly all actives have a fitted effect of over 60% in size
Target sequence (P51450 whole entry, looked up, the tested form may be a part): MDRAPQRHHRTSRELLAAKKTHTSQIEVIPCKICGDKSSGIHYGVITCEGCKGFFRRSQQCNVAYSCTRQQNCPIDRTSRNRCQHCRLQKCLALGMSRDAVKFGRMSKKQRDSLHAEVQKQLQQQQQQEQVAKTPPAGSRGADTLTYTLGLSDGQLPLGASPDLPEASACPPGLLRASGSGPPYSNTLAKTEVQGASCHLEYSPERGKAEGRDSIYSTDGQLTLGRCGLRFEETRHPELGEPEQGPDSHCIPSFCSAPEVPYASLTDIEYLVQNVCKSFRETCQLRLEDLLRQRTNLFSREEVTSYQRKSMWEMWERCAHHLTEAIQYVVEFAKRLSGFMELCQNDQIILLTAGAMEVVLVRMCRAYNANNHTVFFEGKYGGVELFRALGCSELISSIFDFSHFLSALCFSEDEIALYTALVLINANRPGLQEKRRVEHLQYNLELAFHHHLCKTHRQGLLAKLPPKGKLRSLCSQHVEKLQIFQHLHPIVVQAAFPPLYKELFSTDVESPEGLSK
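Stably transfected Drosophila Schneider cells are the test system, with ROR gamma fused to Gal4 and luciferase under UAS control; luminescence is read after 20 hr of 700 uM copper sulfate induction at ambient temperature.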
Gal4-VP16 FLuc: Gal4-VP16 reporter inhibition counter-screen; AID 2546; Potency, µM (highest dose often 53.6 µM), without a hit: at the top dose activity, negative = inhibition, actives largely listed as inhibitors; 3.5% of 310,000 active; Drosophila S2 Gal4-VP16 UAS-luciferase, luminescence, 20 h;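 also: Gal4-VP16 expression switched on by copper sulfate through the metallothionein promoter; potency is read from the fitted curve at half-maximal effect; % is scaled to controls: 0 for no effect and ±100 for the full control effect; nearly all actives have a fitted effect of over 50% in size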
p53 reactivation: mutant p53 re-activation in reporter cells. 0.063% of 320,000 active. H1299 p53-A138V BP100-luciferase reporter, luminescence, 24 h. AID 504706. Potency, µM (top dose mostly 92.2 µM), inactives show at the highest dose activity change, positive = activation, most hits filed as activators; also: potency is read from the fitted curve at half-maximal effect; % of control where 0% means no effect; nearly all actives have a fitted effect of over 45% in size
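H1299 (p53-null), stable ts p53-A138V + BP100-Luc; 1000 cells/well, Opti-MEM/10% FBS; cpd 4 pt, 1:5; 24 h, 37 deg C, 5% CO2; detection reagent 10 min RT; luminescence.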
Giardia killer: Giardia lamblia killing | 0.15% of 340,000 active | AID 540267 | Giardia lamblia trophozoite viability | activity change, % at 7.66 µM, hits read low; in the data active = activity change below about -80%; inconclusive = between about -30% and that limit;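 also: parasites exposed to compound for two days anaerobically before the ATP read; % is scaled to controls: 0 for no effect and ±100 for the full control effect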
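Media and compound were dispensed first, then trophozoites at 100 cells/well; plates sat 48 hrs at 37 deg C without oxygen before ATP luminescence reagent was added and read after 15-30 min at room temperature.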
An asterisk follows results filed as active; [ ] = dose if it differs, or a comment. Unless noted, calls follow the shape of the dose curve; as a rule, active = well fitted curve in the direction sought with a large enough effect; inconclusive = small, poorly fitted or top-dose-only effect, or another doubt; inactive = no such curve, though single readings can be large; an effect the other way counts as inactive or inconclusive.

C(=N\Nc1nc2ccccc2[nH]1)/c1ccc2c(c1)OCCO2 was read as ELG1 repair inh inconclusive, BRCA1 expr act -64%, RORgamma inh 5.6µM*, Gal4-VP16 FLuc inconclusive, p53 reactivation -4% and Giardia killer -14.
`Cc1[nH]c2ccccc2c1C(=O)COc1ccccc1` gave ELG1 repair inh inconclusive, BRCA1 expr act 6%, RORgamma inh 35%, Gal4-VP16 FLuc 2%, p53 reactivation 2% and Giardia killer 0.
Cc1ccc(/C=N/NC(=O)c2nnn(-c3nonc3N)c2CNc2ccccc2)cc1 was read as ELG1 repair inh 21%, BRCA1 expr act -11%, RORgamma inh -36%, Gal4-VP16 FLuc -11%, p53 reactivation -1% and Giardia killer 28.
`Cc1ccc(C(=O)Nc2cccc(C(=O)NCc3ccccc3)c2)o1` gave ELG1 repair inh -20%, BRCA1 expr act -7%, RORgamma inh 6%, Gal4-VP16 FLuc 11%, p53 reactivation 0% and Giardia killer -10.
CCCC(=O)Nc1nc2ccc(OCC)cc2s1 was read as ELG1 repair inh inconclusive, BRCA1 expr act 6.3µM*, RORgamma inh inconclusive, Gal4-VP16 FLuc -26%, p53 reactivation 3.2µM* and Giardia killer 13.
N/C(=N\OC(=O)c1cccc2ccccc12)c1ccc(Br)cc1 was read as ELG1 repair inh inconclusive, BRCA1 expr act -55%, RORgamma inh 10µM*, Gal4-VP16 FLuc 5µM*, p53 reactivation 13% and Giardia killer -1.
CCN(CC(=O)Nc1c(F)cccc1F)C(=O)C1CCN(C(=O)c2ccc(Cl)cc2)CC1 was read as ELG1 repair inh inconclusive, BRCA1 expr act -15%, p53 reactivation 2% and Giardia killer 0.
`O=C(O)c1ccc(/C=N/n2c(C3CCCCC3)n[nH]c2=S)cc1` gave ELG1 repair inh -6%, BRCA1 expr act -17%, RORgamma inh -21%, Gal4-VP16 FLuc 0%, p53 reactivation 2% and Giardia killer 6.
CCN(CC(=O)Nc1c(F)cccc1F)C(=O)C1CCCN(C(=O)c2ccc(Cl)cc2)C1 (centres undefined) was read as ELG1 repair inh 8%, BRCA1 expr act -8%, RORgamma inh 10µM*, Gal4-VP16 FLuc 11µM*, p53 reactivation -1% and Giardia killer 0.
Screening CC(C)NC(=O)N(Cc1ccc(Cl)cc1)Cc1cccs1 returned ELG1 repair inh 1%, BRCA1 expr act -15%, RORgamma inh 7%, Gal4-VP16 FLuc -18%, p53 reactivation -1% and Giardia killer -18.
For CCc1ccc2c(c1)C1(NN=C(c3ccc(C)cc3)S1)C(=O)N2 (centres undefined) the results were ELG1 repair inh inconclusive, BRCA1 expr act -95%, RORgamma inh 4µM*, Gal4-VP16 FLuc 3.5µM*, p53 reactivation inconclusive and Giardia killer 0.
COc1cccc(CNC(=O)Cn2ccc3cc(S(=O)(=O)N4CCCC4)ccc32)c1OC was read as ELG1 repair inh -24%, BRCA1 expr act 17%, RORgamma inh 0%, Gal4-VP16 FLuc -6%, p53 reactivation -13% and Giardia killer -11.
Screening O=C(NNC(=O)c1ccc([N+](=O)[O-])o1)c1ccccc1 returned ELG1 repair inh -18%, BRCA1 expr act -48%, RORgamma inh 11µM*, Gal4-VP16 FLuc 18µM*, p53 reactivation -23% and Giardia killer -98*.
For Cc1ccc(/C=N/Nc2ccnc3cc(Cl)ccc23)c(C)c1 the results were ELG1 repair inh 18µM*, BRCA1 expr act -91%, RORgamma inh inconclusive, Gal4-VP16 FLuc 8.9µM*, p53 reactivation -36% and Giardia killer -88*.
For CCOC(=O)c1c(N)sc(C(=O)Nc2ccccc2)c1C the results were ELG1 repair inh inconclusive, BRCA1 expr act inconclusive, RORgamma inh inconclusive, Gal4-VP16 FLuc inconclusive, p53 reactivation 10% and Giardia killer inconclusive.
For O=c1c2c3c(sc2ncn1Cc1ccc(F)cc1)CCC3 the results were ELG1 repair inh -13%, BRCA1 expr act 1%, RORgamma inh -1%, Gal4-VP16 FLuc 1%, p53 reactivation 3% and Giardia killer 4.
COc1ccc(NS(=O)(=O)c2ccc(N/N=C(\C)c3ccncc3)c([N+](=O)[O-])c2)cc1 was read as ELG1 repair inh 18µM*, BRCA1 expr act -73%, RORgamma inh -3%, Gal4-VP16 FLuc -1%, p53 reactivation 22% and Giardia killer 3.
`COC(=O)c1c(NC(=O)c2cc3ccccc3c(=O)o2)sc2c1CCCC2` gave BRCA1 expr act -4%.
Screening CCOc1ccc(NC(=O)c2cccs2)c([N+](=O)[O-])c1 returned ELG1 repair inh inconclusive, BRCA1 expr act inconclusive, RORgamma inh 24%, Gal4-VP16 FLuc -2%, p53 reactivation inconclusive and Giardia killer -4.
`COc1ccc(/C=N/NC(=O)c2ccc(C)cc2)cc1CN1CCN(c2ccc(F)cc2)CC1` gave ELG1 repair inh inconclusive, BRCA1 expr act -9%, RORgamma inh -34%, Gal4-VP16 FLuc -3%, p53 reactivation 0% and Giardia killer -29.
O=C(/C=C/c1ccc(NC(=O)c2ccccc2-c2ccccc2C(=O)O)cc1)c1ccccc1 was read as ELG1 repair inh 2%, BRCA1 expr act -8%, RORgamma inh 11µM*, Gal4-VP16 FLuc inconclusive, p53 reactivation -52% and Giardia killer -3.
COc1ccc(NC(=O)/C=C/c2cccc(C(F)(F)F)c2)cn1 was read as ELG1 repair inh 18µM*, BRCA1 expr act 30%, RORgamma inh 9%, Gal4-VP16 FLuc -9%, p53 reactivation -12% and Giardia killer 47.
CC1(C)CC(Cc2ccc(C(=O)c3ccccc3)cc2)N(C(=O)OC(C)(C)C)N1 (centres undefined) was read as BRCA1 expr act -16%.
For NNC(=S)Nc1ccc(C(F)(F)F)cc1Cl the results were ELG1 repair inh 16%, BRCA1 expr act 3%, RORgamma inh 11µM*, Gal4-VP16 FLuc inconclusive, p53 reactivation 3% and Giardia killer 24.
O=C1CN(c2ccccc2)C(=S)N1C(=O)c1ccc(Br)cc1 was read as ELG1 repair inh inconclusive, BRCA1 expr act 3.2µM*, RORgamma inh inconclusive, Gal4-VP16 FLuc inconclusive, p53 reactivation -2% and Giardia killer 2.
For C/C(N)=C(/C#N)C(=O)CSc1nnnn1-c1ccc(C)cc1C the results were ELG1 repair inh inconclusive, BRCA1 expr act -41%, RORgamma inh -25%, Gal4-VP16 FLuc 13µM*, p53 reactivation inconclusive and Giardia killer 2.
For Cc1cccc(NC(=O)CSc2nc3c([nH]c4ccccc43)c(=O)n2C)c1 the results were ELG1 repair inh -8%, BRCA1 expr act -36%, RORgamma inh 13µM*, Gal4-VP16 FLuc inconclusive, p53 reactivation -5% and Giardia killer 4.
